We go through 24 compounds from the supplement of paper PMC9446081.

± gives the standard deviation of the averaged measurements.

Chain of MurC (C4ZRI6 whole entry, looked up): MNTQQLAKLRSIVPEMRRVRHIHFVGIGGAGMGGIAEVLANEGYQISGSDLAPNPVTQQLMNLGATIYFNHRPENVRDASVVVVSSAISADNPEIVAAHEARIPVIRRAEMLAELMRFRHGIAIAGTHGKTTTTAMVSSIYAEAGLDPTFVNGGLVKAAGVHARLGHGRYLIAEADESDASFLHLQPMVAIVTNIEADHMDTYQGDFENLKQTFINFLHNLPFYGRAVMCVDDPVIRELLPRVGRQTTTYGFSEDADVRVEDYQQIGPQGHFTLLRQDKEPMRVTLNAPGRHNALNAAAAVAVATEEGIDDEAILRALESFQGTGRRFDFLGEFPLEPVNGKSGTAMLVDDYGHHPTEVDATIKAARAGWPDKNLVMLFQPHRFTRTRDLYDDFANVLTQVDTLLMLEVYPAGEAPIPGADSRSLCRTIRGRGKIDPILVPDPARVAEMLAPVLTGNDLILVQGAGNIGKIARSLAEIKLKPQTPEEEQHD

This test has as its target MurC (UniProt C4ZRI6). Put plainly: relative enzymatic activity vs untreated control (fraction); higher = less inhibition. The conditions noted are these: 100 µM; incubation time: 2 h at 37 C. The method, then:
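In vitro enzymatic inhibition assays (ProFoldin kits) for 12 purified essential E. coli enzymes or complexes, each treated with 218 active antibacterial compounds at 100 µM for 2 h at 37°C. Read-outs were fluorescence or absorbance (phosphate detection, dye binding), converted to activity via standard curves and expressed relative to untreated DMSO controls.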
As to `CCCCCCCCCCCCCCCC[n+]1ccccc1`, the relative enzymatic activity worked out at 0.754 ± 0.24. To `CN1C(=O)[C@]23CC4=CC=C[C@H](O)[C@H]4N2C(=O)[C@@]1(CO)SS3` belongs 0.8476 ± 0.0014. Compound `Cc1nc2c(=O)n(C)c(=O)nc-2n(C)n1` came in with a relative enzymatic activity of 1.06 ± 0.095. Compound `Oc1cc(Cl)ccc1Oc1ccc(Cl)cc1Cl` returned a relative enzymatic activity of 1.2 ± 0.16. The compound `CN(C)[C@@H]1C(=O)[C@H](C(N)=O)C(=O)[C@@]2(O)C(=O)[C@@H]3C(=O)c4c(O)cccc4[C@@](C)(O)[C@H]3C[C@@H]12` gave a relative enzymatic activity of 1 ± 0.031. The figure for `CCCCCCCCCCCCCCCC[N+](C)(C)C.[Br-]` is 0.492 ± 0.29; for `Cc1c(N)nc([C@H](CC(N)=O)NC[C@@H](N)C(N)=O)nc1C(=O)N[C@H](C(=O)N[C@@H](C)[C@H](O)[C@@H](C)C(=O)N[C@@H](C(=O)NCCc1nc(-c2nc(C(=O)NCCC[S+](C)C)cs2)cs1)[C@@H](C)O)[C@@H](O[C@H]1O[C@H](CO)[C@H](O)[C@@H](O)[C@H]1O[C@H]1O[C@H](CO)[C@@H](O)[C@H](OC(N)=O)[C@@H]1O)c1cnc[nH]1` it is 0.849 ± 0.025. To `O=S(=O)(O)O.Oc1cccc2cccnc12` belongs 1.08 ± 0.015; to `CNC1C(O)C(OC2C(N)CC(N)C(OC3OC(C(C)O)C(O)C(O)C3N)C2O)OCC1(C)O` (centres undefined), 1.03 ± 0.029. The figure for `CC(=O)[O][Hg][c]1ccccc1` is 1.69 ± 0.032; for `CN(C)[C@@H]1C(=O)[C@@H](C(N)=O)C(=O)[C@@]2(O)C(=O)[C@H]3C(=O)c4c(O)ccc(Cl)c4[C@@](C)(O)[C@H]3C[C@@H]12` it is 1.08 ± 0.068. `COP(=S)(OC)Oc1cc(Cl)c(Cl)cc1Cl` returned a relative enzymatic activity of 1.08 ± 0.024. To `O=C1C=C2C(=CCOC2O)O1` (centres undefined) belongs 1.06 ± 0.07; to `CCn1cc(C(=O)[O-])c(=O)c2cc3c(cc21)OCO3.[K+]`, 0.977 ± 0.032. To `Cn1ncnc2c(=O)n(C)c(=O)nc1-2` belongs 0.99 ± 0.11; to `[O-][n+]1ccccc1[S][Zn][S]c1cccc[n+]1[O-]`, 1.21 ± 0.17; to `CCCCCCCCCCCCCCCC[n+]1ccccc1.[Cl-]`, 0.264 ± 0.051. The figure for `Cc1c(N)nc([C@H](CC(N)=O)NC[C@@H](N)C(N)=O)nc1C(=O)N[C@H](C(=O)N[C@@H](C)[C@H](O)[C@@H](C)C(=O)N[C@@H](C(=O)NCCc1nc(-c2nc(C(=O)NCCC[S+](C)C)cs2)cs1)[C@@H](C)O)[C@@H](O[C@H]1O[C@H](CO)[C@H](O)[C@@H](O)[C@H]1O[C@H]1O[C@H](CO)[C@@H](O)[C@H](OC(N)=O)[C@@H]1O)c1c[nH]cn1` is 0.895 ± 0.017; for `CN(C)[C@@H]1C(=O)C(C(N)=O)=C(O)[C@@]2(O)C(O)=C3C(=O)c4c(O)cccc4[C@](C)(O)[C@H]3C[C@@H]12` it is 1.017 ± 0.0095; for `O=[N+]([O-])C(Br)(CO)CO` it is 1.11 ± 0.12. `O=[N+]([O-])c1ccc(N(CCO)CCO)c2c1no[n+]2[O-]`: the relative enzymatic activity was 0.936 ± 0.055. In the case of `C[CH2][Hg][S]c1ccccc1C(=O)[O-].[Na+]`, the relative enzymatic activity came out at 1.17 ± 0.085. To `CC(=O)Oc1ccc(Cl)c2cccnc12` belongs 1.03 ± 0.041; to `CN[C@H]1C[C@@H](N)[C@H](O)[C@@H](O[C@@H]2O[C@H](CO)[C@H](O)[C@@H]3O[C@@]4(O[C@H]23)O[C@H]([C@@H](N)CO)[C@H](O)[C@H](O)[C@H]4O)[C@@H]1O`, 1.04 ± 0.017.
